Assay outcomes: PubChem, several laboratories
A selection: hits, their analogues and other compounds. The true share with any hit is near 2.7%.
Shn3 inh set2: reduces Shn3 3'UTR luciferase signal in osteoblasts. Clone20 osteoblast Shn3 3'UTR firefly luciferase, 24 h. inhibition, % at 12.5 µM. actives 0.52% (n = 360,000);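 active = mean inhibition of at least 75% with every replicate also reaching 75%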;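 also: 0% = median of neutral control wells and 100% = pilot-screen positive control compound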
KKLEB cytotox: CF airway cell cytotoxicity counter-screen. KKLEB CF airway cells viability, ATPlite luminescence, overnight; stronger effect = lower value; cells stimulated with P. aeruginosa culture filtrate. activity change (cytotoxicity), % at 5 µM. actives 0.36% (n = 360,000). AID 602141;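 active = corrected activity change at or below -50% at 5 µM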
HIF-2a inh: blocks HIF-2a reporter activity; 786-0 RCC cells HIF-2a reporter, luciferase luminescence, overnight; inhibition, % at 18.8 µM; actives 0.72% (n = 360,000); AID 624352;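 active = inhibition of the luminescence signal of 40% or more relative to plate controls, in a single-dose primary screen at 18.75 µM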
TRPM1 prom inh: reduces MITF-dependent TRPM1 promoter luciferase signal. SK-MEL-5 TRPM1 promoter luciferase, 24 h. actives 0.83% (n = 330,000). inhibition, % at 12.5 µM;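 active = mean inhibition across replicates of 60% or more, whatever share of single replicates reaches that level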
Peg3 promoter: inhibitors of Peg3 promoter | HeLa PEG-Prom luciferase reporter, luminescence, overnight | inhibition, % at 20 µM | actives 1.7% (n = 360,000);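 active = inhibition of at least 50% at 20 µM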
CF NFkB block: blocks PAF-induced NF-kB reporter in cystic fibrosis cells | AID 588850 | KKLEB NF-kB-GFP reporter, GFP fluorescence overnight | actives 0.86% (n = 360,000) | inhibition, % at 5 µM;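 active = at least 50% inhibition at 5 µM, scaled per plate between neutral and stimulator controls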;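 also: PAF is a Pseudomonas aeruginosa culture filtrate used as stimulus; plate controls were PAF-stimulated DMSO wells for no effect and unstimulated DMSO wells for full effect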
CF NFkB conf: confirmation of cystic fibrosis induced NF-kB inhibitors; KKLEB CF airway cells, PAF-induced NF-kB-GFP fluorescence, overnight; actives 64% (n = 1,300); inhibition, % at 5 µM; shares compounds with CF NFkB block; in the data active = inhibition above about 40%;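 also: stimulus PAF is a Pseudomonas aeruginosa filtrate and not platelet activating factor; plate controls were DMSO wells with stimulus for no effect and unstimulated DMSO wells for full effect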
* hit, by the source's call; / = no result given; ! = a repeat was not active.

SMILES | Shn3 inh set2 | KKLEB cytotox | HIF-2a inh | TRPM1 prom inh | Peg3 promoter | CF NFkB block | CF NFkB conf
Cn1cc([N+](=O)[O-])c(C(=O)Nc2ccc(-c3nc4ccccc4o3)cc2)n1 | 7 | -36 | -35 | 49 | 51* | 68* | -87
C=C1C(=O)O[C@@H]2[C@H]1CC[C@H](C)[C@]1(O)CCC(=O)[C@@]21C | -15 | -19 | -16 | 40 | 46 | 54* | 78*
O=C1CC(Sc2nnc(-c3ccccc3)o2)C(=O)N1c1ccccc1 (centres undefined) | 32 | 1 | -96 | 3 | -63 | -2 | /
COc1ccc(NC(=O)Nc2nnc(-c3ccncc3)s2)cc1 | -19 | -21 | -174 | -32 | -106 | 58* | 53*
COCCNCCCOc1ccc(Cl)cc1Br | -6 | 6 | -6 | -4 | -10 | 8 | /
COc1cc(C(=O)Nc2cccc(C)c2C)ccc1OCC(=O)N1CCOCC1 | -24 | 2 | -5 | / | -4 | -4 | /
OCC[C@H]1C[C@H](O)[C@@H](O)[C@]2(OCCc3ccccc32)O1 | 8 | 6 | 9 | -9 | -10 | -11 | /
C=CC(=O)Nc1cccc(Oc2ccnc3[nH]ccc23)c1 | -16 | -10 | -24 | 2 | -11 | 42 | /
COc1ccc(OC)c(N(CCN2C(=O)c3ccccc3C2=O)C(=O)CCl)c1 | 31 | -42 | 8 | / | 22 | 62* | 99*
O=C(CN1C(=O)NC2(CCCc3ccccc32)C1=O)c1ccc(F)c(F)c1 (centres undefined) | 32 | -39 | 0 | -3 | -7 | 56* | 11
Cc1cc(C)cc(N(CCC#N)C(=O)CSc2ncnc3sccc23)c1 | 18 | -7 | -2 | -9 | 13 | 2 | /
C=C(C)CN(CC)c1nc(N)c2c(N)nc3c(c2c1C#N)CC(=O)N3C12CC3CC(CC(C3)C1)C2 | 76 | -31 | 5 | 6 | 15 | 35 | /
CCOC(=O)c1ccc(NC(=O)Nc2nncs2)cc1 | -5 | -22 | -148 | / | -268 | 66* | 81*
COc1ccc(N=Nc2cc(-c3ccccc3)ccc2O)cc1 | -9 | 10 | -73 | -1 | -47 | -21 | /
CNc1cncc(-c2ccc(OC)c(OC)c2)n1 | -14 | -10 | 9 | / | 8 | 56* | 39
CCOC(=O)Cc1nnc2c(Nc3ccc(Cl)cc3)nc3nonc3n12 | -5 | -21 | 7 | 0 | 49 | 51* | 59*
COc1ccc(-n2c(SCC(=O)N(C)C3CCS(=O)(=O)C3)nc3ccc(O)cc3c2=O)cc1OC (centres undefined) | -9 | -8 | 19 | -3 | 7 | 0 | /
CC1(C)Cc2c(sc3c2c(=O)n(-c2cccc(Cl)c2)c(=O)n3CC(N)=O)CO1 | 1 | -1 | 19 | 5 | 6 | 3 | /
Cn1cc(CN2CCCC(C(=O)Nc3cccc(-n4cccn4)c3)C2)cn1 (centres undefined) | -6 | 0 | 5 | 4 | 15 | -22 | /
Cc1cc(C(=O)N/N=C/c2ccc3c(c2)OCO3)c(C)n1-c1ccc(F)cc1 | -5 | -1 | -37 | 5 | -26 | -17 | /
CC1CCc2sc3ncnc(N4CCOCC4)c3c2C1 (centres undefined) | 19 | -20 | 29 | 1 | 20 | 51* | 57*
CC(=O)OCC(=O)[C@@]12OC(C)(C)O[C@@H]1CC1C3C[C@H](F)C4=CC(=O)C=CC4(C)[C@@]3(F)C(O)CC12C (some centres undefined) | 21 | 2 | 26 | -7 | 4 | 73* | 37
CCN1CCN(Cc2ccc(NC(=O)c3ccc(C)c(NC(=O)N4CCNC4=O)c3)cc2C(F)(F)F)CC1 | 7 | -1 | 3 | 12 | 0 | 50* | 60*
O=S(=O)(Nc1ccc(Cl)cc1NS(=O)(=O)c1ccccc1)c1ccccc1 | 1 | 22 | 17 | 6 | 47 | 55* | 51*
C=CCN(CC=C)c1ncnc2[nH]ncc12 | 5 | 3 | 15 | -16 | 13 | 65* | 63*
SMILES | Shn3 inh set2 | KKLEB cytotox | HIF-2a inh | TRPM1 prom inh | Peg3 promoter | CF NFkB block | CF NFkB conf
Clc1ccc(CSc2nnc(-c3ccncc3)o2)cc1 | 2 | -5 | -42 | -21 | -14 | 70* | 62*
CC(=O)c1c(C)[nH]c(C(=O)COC(=O)c2ccc(C)s2)c1C | 10 | 26 | -28 | -26 | -135 | 64* | 7
CCOC(=O)C1=C(COC(=O)Cc2ccccc2F)NC(=O)NC1C (centres undefined) | 8 | 2 | -5 | 3 | 8 | 5 | /
O=C(Nc1ccc(Cl)c(-c2nc3ccccc3[nH]2)c1)c1ccc2c(c1)OCO2 | 19 | 4 | -51 | 1 | -12 | -22 | /
CCCCCCCC[n+]1cccc(C(=O)N(CC)CC)c1 | -1 | -5 | 18 | 14 | 14 | 7 | /
Cc1sc(NC(=O)c2ccco2)c(C(c2cccnc2)N2CCC(C)CC2)c1C (centres undefined) | -13 | -7 | 24 | 21 | 15 | 14 | /
CC(C)Cc1nccs1 | 2 | 1 | 8 | / | -3 | -1 | /
Cc1cn(-c2cc(C(=O)Nc3ccc(C)c(NC(=O)C(=O)c4c[nH]c5ccccc45)c3)cc(C(F)(F)F)c2)cn1 | 25 | 0 | 24 | 12 | 29 | 50*! | 21
NCCc1nnc(SCc2c(Cl)cccc2Cl)o1 | -7 | -1 | 17 | -5 | 4 | -9 | /
COc1ccccc1NC(=O)CSc1nc2ccccc2c(=O)n1C | 45 | -1 | 19 | 0 | 26 | 1 | /
O=C(O)c1ccccc1Nc1ccccc1 | 1 | 4 | 2 | -5 | -15 | -10 | /
CC(C)C[C@@H](CN1CCCC1CN1C(=S)NC[C@@H]1Cc1ccc(O)cc1)N1C[C@H](Cc2ccc(O)cc2)N(CC2CCCCC2)C1=S (some centres undefined) | 58 | -18 | -38 | 23 | 93* | 59* | 60*
O=C(CCNC(=O)c1ccco1)NCc1ccc(C(=O)O)cc1 | -13 | 10 | 19 | -5 | 18 | -5 | /
CCCCCCNC(=O)O[C@H]1Cn2c(=O)ccc(=O)n2[C@@H]2CN(S(=O)(=O)c3ccc(C)cc3)C[C@]12O | 91* | -14 | 33 | / | 103* | 62* | 40
O=C(COC(=O)c1ccccc1NCCO)NCc1cccs1 | -20 | 15 | -44 | -16 | -33 | 2 | /
COc1cc(/C=C/C(=O)N2C(=O)c3cccc(N)c3C2=O)cc(OC)c1OC | -19 | -5 | 10 | 21 | 65* | 64* | -5
Cc1[nH]nc2c1-c1nc3ccccc3nc1C(C)(C)C2 | 89* | -14 | 23 | 41 | 22 | 51* | 54*
O=C(/C=C/c1ccc(N2CCCCC2)c([N+](=O)[O-])c1)c1ccc(O)cc1 | 3 | -13 | -224 | -15 | -107 | 11 | /
O=C(NC1CCCC(C(F)(F)F)C1)c1ccc([N+](=O)[O-])o1 (centres undefined) | 46 | -16 | 30 | 66* | 71* | 92* | 53*
